# From publication PMC7862700, “An all-to-all approach to the identification of sequence-specific readers for epigenetic DNA modifications on cytosine”
# Legend:
# Assay in all cases: DAPPL (digital affinity profiling via proximity ligation, sequencing); 10 mM Tris-HCl pH 7.5, 50 mM NaCl, 1 mM DTT, 4% glycerol, room temperature, 30 min; GST-TFs on glutathione beads, 16-mer random dsDNA library, 0.1% formaldehyde crosslink after washing; high values mean tight binding
# FLI1 = target: T1, FLI1 (Homo sapiens, UniProt Q01543 1-452); conditions: protein: recombinant; tags: N-terminal GST; dsDNA, one strand shown
# T1 sequence: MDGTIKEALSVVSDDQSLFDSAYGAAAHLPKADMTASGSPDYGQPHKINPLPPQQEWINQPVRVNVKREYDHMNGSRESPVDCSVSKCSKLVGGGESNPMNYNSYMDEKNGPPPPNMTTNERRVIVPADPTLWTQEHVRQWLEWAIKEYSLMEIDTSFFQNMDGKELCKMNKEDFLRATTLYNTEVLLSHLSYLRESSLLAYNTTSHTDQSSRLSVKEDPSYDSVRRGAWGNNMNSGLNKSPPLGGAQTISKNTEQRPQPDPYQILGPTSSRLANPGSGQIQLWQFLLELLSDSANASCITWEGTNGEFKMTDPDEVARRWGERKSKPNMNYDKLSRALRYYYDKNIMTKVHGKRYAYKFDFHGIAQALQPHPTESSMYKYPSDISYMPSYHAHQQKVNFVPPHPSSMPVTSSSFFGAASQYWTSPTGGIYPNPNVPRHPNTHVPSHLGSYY
# Procedure, shortened: (§1)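 Human transcription factors were made in yeast as GST fusions, captured on glutathione beads and barcoded with DNA. With a tag-only sample included, the pool was incubated with 200 nmole of a random double-stranded 16-mer DNA library in Tris/NaCl/DTT/glycerol buffer at room temperature for 30 min, then crosslinked with 0.1% formaldehyde after washing, ligated by proximity, amplified and sequenced. For binding signal, each hexamer's read frequency for a factor is divided by its frequency for the tag-only sample.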
# ELK1 = target: T2, ELK1 (Homo sapiens, UniProt P19419 1-428); conditions: protein: recombinant; tags: N-terminal GST; dsDNA, one strand shown
# T2 sequence: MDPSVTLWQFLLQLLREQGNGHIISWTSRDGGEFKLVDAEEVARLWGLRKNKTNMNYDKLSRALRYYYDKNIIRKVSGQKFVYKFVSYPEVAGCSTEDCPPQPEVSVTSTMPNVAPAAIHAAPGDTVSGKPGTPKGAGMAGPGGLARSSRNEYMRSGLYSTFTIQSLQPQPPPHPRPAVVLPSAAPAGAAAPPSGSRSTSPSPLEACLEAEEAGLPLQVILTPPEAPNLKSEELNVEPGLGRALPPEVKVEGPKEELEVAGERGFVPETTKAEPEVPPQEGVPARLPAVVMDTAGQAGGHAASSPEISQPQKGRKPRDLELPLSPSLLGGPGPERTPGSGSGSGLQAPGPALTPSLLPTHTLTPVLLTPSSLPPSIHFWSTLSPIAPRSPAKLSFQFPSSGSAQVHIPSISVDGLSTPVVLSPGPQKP
# Procedure, shortened: as §1
# GABPA = target: T3, GABPA (Homo sapiens, UniProt Q06546 1-454); conditions: protein: recombinant; tags: N-terminal GST; dsDNA, one strand shown
# T3 sequence: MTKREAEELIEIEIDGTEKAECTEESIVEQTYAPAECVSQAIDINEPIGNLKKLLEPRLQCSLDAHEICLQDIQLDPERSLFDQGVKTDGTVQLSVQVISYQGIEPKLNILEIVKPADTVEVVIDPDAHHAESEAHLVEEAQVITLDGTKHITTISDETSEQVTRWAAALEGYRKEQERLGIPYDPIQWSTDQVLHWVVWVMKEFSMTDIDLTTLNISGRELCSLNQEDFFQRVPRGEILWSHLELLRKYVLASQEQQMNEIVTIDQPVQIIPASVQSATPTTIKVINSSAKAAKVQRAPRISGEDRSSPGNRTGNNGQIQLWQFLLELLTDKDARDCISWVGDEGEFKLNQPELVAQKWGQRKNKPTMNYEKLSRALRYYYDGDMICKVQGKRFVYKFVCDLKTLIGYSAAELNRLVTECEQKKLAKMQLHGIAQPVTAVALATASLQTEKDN
# Procedure, shortened: as §1
# ERG = target: T4, ERG (Homo sapiens, UniProt P11308 1-479); conditions: protein: recombinant; tags: N-terminal GST; dsDNA, one strand shown
# T4 sequence: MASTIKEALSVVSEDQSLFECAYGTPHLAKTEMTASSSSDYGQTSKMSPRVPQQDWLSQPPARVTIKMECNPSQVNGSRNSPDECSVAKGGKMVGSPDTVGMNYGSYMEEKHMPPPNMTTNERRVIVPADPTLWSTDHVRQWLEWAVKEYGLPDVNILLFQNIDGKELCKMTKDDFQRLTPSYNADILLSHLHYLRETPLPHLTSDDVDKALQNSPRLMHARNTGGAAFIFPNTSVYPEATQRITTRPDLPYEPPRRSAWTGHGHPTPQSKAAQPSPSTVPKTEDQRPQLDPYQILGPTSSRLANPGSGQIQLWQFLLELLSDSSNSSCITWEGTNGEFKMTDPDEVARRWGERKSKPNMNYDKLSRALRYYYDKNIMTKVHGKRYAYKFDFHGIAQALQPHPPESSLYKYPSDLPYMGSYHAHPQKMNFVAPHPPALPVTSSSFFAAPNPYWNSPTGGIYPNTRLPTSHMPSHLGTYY
# Procedure, shortened: as §1
# ELF1 = ELF1 (Homo sapiens, UniProt P32519 1-619); conditions: protein: recombinant; tags: N-terminal GST; dsDNA, one strand shown
# Sequence of ELF1 (P32519 whole entry): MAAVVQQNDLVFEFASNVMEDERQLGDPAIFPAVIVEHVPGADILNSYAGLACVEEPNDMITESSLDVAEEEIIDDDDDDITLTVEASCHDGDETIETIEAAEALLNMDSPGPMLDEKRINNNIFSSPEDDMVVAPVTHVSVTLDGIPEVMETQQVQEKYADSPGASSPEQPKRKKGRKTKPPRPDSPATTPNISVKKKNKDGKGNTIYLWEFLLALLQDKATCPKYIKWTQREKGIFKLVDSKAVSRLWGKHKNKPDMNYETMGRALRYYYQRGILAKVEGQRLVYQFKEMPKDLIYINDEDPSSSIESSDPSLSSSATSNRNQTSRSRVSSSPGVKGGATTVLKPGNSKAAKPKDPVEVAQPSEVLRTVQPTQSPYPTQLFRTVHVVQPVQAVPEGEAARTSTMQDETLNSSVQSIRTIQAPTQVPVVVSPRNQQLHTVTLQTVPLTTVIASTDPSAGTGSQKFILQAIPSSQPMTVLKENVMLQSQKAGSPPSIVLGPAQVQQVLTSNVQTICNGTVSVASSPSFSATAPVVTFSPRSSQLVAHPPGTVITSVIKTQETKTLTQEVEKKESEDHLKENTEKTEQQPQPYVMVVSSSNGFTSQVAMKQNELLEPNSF
# Procedure, shortened: as §1
# EHF = target: T5, EHF (Homo sapiens, UniProt Q9NZC4 1-300); conditions: protein: recombinant; tags: N-terminal GST; dsDNA, one strand shown
# T5 sequence: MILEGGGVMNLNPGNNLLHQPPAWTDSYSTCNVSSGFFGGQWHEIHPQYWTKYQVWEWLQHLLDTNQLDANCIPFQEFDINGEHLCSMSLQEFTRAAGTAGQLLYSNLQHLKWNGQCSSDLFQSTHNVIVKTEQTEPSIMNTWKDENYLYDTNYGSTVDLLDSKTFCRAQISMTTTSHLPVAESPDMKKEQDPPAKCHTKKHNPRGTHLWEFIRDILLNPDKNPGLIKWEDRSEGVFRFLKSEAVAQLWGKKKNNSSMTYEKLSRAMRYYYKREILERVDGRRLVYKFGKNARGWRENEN
# Procedure, shortened: as §1
# SPI1 = SPI1 (Homo sapiens, UniProt P17947 1-270); conditions: protein: recombinant; tags: N-terminal GST; dsDNA, one strand shown
# Procedure, shortened: as §1
# SPIB = SPIB (Homo sapiens, UniProt Q01892 1-262); conditions: protein: recombinant; tags: N-terminal GST; dsDNA, one strand shown
# Sequence of SPIB (Q01892 whole entry): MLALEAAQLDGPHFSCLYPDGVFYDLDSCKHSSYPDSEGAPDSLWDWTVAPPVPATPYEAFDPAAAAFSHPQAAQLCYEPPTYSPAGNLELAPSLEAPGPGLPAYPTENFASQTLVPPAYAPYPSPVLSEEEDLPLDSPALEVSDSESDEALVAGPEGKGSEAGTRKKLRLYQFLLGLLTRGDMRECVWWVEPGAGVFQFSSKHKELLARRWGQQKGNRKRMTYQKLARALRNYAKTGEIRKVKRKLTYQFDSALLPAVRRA
# Procedure, shortened: as §1
# ELK3 = target: T6, ELK3 (Homo sapiens, UniProt P41970 1-407); conditions: protein: recombinant; tags: N-terminal GST; dsDNA, one strand shown
# T6 sequence: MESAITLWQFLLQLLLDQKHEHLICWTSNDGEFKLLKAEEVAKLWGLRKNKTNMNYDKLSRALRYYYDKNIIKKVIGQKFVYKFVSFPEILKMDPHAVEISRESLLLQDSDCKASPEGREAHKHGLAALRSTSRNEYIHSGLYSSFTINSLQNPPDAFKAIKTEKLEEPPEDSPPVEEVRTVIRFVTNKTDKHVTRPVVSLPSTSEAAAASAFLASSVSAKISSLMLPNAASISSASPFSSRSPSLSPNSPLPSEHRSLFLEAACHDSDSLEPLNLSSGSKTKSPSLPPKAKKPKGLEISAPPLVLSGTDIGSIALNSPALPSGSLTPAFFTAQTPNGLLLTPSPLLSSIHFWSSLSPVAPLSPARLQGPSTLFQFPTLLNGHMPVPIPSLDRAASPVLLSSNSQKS
# Procedure, shortened: as §1
# FEV = target: T7, FEV (Homo sapiens, UniProt Q99581 1-238); conditions: protein: recombinant; tags: N-terminal GST; dsDNA, one strand shown
# T7 sequence: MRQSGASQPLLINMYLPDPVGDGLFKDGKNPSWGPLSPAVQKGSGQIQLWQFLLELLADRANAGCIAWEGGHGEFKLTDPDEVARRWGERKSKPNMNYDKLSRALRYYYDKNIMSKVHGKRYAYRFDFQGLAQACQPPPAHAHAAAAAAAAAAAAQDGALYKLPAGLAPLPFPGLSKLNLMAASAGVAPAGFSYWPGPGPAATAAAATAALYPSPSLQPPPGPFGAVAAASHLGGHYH
# Procedure, shortened: as §1
# ETV5 = ETV5 (Homo sapiens, UniProt P41161 1-510); conditions: protein: recombinant; tags: N-terminal GST; dsDNA, one strand shown
# Sequence of ETV5 (P41161 whole entry): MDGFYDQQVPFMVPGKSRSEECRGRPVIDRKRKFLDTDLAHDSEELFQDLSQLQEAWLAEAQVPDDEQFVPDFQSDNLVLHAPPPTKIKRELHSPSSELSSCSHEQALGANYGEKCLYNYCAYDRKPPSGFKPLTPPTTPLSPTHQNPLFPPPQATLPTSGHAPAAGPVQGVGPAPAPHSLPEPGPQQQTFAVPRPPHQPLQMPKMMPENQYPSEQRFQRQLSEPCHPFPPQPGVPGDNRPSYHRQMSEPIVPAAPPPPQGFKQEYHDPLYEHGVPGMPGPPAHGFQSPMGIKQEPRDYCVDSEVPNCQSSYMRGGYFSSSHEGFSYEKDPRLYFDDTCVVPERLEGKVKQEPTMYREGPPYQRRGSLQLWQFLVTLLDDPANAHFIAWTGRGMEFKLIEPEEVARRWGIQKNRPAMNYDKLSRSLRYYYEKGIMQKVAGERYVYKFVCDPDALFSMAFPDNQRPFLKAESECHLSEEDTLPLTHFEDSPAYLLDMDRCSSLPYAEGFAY
# Procedure, shortened: as §1
# HSF1 = HSF1 (Homo sapiens, UniProt Q00613 1-529); conditions: protein: recombinant; tags: N-terminal GST; chain copies: 3; dsDNA, one strand shown
# Sequence of HSF1 (Q00613 whole entry): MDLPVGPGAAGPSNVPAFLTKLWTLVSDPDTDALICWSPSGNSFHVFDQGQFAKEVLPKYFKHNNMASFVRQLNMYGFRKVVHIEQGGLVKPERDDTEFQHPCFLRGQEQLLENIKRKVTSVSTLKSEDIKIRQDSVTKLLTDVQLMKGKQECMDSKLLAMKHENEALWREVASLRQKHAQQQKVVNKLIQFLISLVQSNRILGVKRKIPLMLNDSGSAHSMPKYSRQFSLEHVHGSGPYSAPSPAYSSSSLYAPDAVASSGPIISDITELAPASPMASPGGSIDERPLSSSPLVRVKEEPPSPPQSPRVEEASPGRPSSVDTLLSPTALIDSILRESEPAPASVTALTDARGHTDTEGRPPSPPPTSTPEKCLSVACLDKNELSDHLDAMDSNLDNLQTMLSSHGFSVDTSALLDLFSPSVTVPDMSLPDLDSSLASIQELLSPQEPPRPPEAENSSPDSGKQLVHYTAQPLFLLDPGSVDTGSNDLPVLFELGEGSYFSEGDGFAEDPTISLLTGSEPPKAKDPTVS
# Procedure, shortened: as §1
# SPIC = target: T8, SPIC (Homo sapiens, UniProt Q8N5J4 1-248); conditions: protein: recombinant; tags: N-terminal GST; dsDNA, one strand shown
# T8 sequence: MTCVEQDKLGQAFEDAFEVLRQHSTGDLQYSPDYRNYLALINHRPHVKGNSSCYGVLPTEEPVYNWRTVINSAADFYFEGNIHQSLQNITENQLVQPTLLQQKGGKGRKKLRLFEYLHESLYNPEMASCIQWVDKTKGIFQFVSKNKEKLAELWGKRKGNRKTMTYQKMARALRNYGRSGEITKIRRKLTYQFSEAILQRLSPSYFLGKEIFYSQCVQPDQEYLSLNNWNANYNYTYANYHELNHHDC
# Procedure, shortened: as §1
# ELF4 = ELF4 (Homo sapiens, UniProt Q99607 1-663); conditions: protein: recombinant; tags: N-terminal GST; dsDNA, one strand shown
# Sequence of ELF4 (Q99607 whole entry): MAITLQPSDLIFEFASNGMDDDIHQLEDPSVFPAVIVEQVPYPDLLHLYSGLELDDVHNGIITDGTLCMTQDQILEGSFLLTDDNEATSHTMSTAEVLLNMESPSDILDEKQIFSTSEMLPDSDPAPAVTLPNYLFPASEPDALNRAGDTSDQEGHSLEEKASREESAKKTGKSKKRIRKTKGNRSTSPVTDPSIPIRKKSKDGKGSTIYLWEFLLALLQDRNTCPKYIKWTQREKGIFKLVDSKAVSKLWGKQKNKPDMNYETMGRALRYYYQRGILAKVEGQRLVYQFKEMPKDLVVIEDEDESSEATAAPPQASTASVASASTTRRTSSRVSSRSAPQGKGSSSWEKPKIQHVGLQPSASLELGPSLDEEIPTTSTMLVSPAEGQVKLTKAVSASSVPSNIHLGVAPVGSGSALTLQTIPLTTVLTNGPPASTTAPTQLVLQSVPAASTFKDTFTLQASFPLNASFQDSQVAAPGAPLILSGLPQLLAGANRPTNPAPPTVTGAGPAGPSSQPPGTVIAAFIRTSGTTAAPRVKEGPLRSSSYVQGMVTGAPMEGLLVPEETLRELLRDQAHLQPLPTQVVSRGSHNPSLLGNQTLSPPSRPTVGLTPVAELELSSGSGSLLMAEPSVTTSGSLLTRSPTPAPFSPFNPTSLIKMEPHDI
# Procedure, shortened: as §1
# ELK4 = target: T9, ELK4 (Homo sapiens, UniProt P28324-2 1-405); conditions: protein: recombinant; tags: N-terminal GST; dsDNA, one strand shown
# T9 sequence: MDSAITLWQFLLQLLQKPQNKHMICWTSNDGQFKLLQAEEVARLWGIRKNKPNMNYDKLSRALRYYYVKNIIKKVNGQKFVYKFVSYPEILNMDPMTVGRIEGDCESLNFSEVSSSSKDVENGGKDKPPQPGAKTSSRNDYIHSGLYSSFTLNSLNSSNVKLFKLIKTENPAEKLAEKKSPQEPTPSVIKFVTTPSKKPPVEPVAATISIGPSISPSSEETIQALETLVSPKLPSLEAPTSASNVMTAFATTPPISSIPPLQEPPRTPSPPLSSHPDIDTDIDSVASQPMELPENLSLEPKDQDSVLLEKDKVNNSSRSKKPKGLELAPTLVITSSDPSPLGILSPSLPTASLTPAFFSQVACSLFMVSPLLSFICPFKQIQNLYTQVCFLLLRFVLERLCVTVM
# Procedure, shortened: as §1
# ETV2 = target: T10, ETV2 (Homo sapiens, UniProt O00321 1-342); conditions: protein: recombinant; tags: N-terminal GST; dsDNA, one strand shown
# T10 sequence: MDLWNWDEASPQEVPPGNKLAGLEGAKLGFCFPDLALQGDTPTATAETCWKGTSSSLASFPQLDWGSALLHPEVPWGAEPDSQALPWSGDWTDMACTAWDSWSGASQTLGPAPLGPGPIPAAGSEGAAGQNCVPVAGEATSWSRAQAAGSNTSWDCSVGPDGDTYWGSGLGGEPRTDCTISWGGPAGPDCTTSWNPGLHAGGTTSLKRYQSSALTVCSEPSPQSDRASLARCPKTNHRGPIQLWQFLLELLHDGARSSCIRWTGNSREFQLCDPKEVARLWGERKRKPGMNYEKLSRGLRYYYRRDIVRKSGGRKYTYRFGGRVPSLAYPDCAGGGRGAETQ
# Procedure, shortened: as §1
# ELF3 = target: T11, ELF3 (Homo sapiens, UniProt P78545 1-371); conditions: protein: recombinant; tags: N-terminal GST; dsDNA, one strand shown
# T11 sequence: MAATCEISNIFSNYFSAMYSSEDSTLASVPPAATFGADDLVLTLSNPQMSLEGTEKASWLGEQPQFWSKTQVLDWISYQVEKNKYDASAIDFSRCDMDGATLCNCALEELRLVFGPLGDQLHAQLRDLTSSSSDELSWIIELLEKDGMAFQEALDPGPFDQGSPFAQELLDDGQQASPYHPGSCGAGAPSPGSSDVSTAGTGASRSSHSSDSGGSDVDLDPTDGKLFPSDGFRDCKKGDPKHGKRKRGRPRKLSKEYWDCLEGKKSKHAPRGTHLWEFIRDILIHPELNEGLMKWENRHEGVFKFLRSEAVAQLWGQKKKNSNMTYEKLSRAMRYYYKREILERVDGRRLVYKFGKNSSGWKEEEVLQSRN
# Procedure, shortened: as §1
# CRX = CRX (Homo sapiens, UniProt O43186 1-299); conditions: protein: recombinant; tags: N-terminal GST; dsDNA, one strand shown
# Sequence of CRX (O43186 whole entry): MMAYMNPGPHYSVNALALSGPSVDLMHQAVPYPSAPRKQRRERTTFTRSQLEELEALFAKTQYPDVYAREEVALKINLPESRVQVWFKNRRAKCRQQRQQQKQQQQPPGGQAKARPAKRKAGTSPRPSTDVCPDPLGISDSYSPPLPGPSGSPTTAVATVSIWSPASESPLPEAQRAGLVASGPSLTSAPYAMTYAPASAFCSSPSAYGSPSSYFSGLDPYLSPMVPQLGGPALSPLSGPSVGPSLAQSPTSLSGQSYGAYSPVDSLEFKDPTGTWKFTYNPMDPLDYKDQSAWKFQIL
# Procedure, shortened: as §1
# ETV1 = ETV1 (Homo sapiens, UniProt P50549 1-477); conditions: protein: recombinant; tags: N-terminal GST; dsDNA, one strand shown
# Sequence of ETV1 (P50549 whole entry): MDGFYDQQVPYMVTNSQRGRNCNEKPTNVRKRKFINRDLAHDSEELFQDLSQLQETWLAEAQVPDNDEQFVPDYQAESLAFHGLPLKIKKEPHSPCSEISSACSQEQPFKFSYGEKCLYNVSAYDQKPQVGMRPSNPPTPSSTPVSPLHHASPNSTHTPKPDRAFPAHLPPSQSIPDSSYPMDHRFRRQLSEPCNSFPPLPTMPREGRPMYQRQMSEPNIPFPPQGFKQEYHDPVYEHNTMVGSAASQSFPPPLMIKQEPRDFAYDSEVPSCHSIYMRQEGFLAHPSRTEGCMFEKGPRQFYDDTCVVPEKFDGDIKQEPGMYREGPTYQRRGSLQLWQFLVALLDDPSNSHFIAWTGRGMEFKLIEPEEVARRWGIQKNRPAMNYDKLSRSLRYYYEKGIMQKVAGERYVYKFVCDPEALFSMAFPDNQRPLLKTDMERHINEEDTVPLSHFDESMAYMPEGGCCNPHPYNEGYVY
# Procedure, shortened: as §1
sequence,measurement,setting,value
GTATTA,binding signal,FLI1,"1.17 fold enrichment (6-mer frequency, TF over GST control)"
same,binding signal,ELK1,"1.2 fold enrichment (6-mer frequency, TF over GST control)"
same,binding signal,GABPA,"1.07 fold enrichment (6-mer frequency, TF over GST control)"
same,binding signal,ERG,"1.12 fold enrichment (6-mer frequency, TF over GST control)"
same,binding signal,ELF1,"1.11 fold enrichment (6-mer frequency, TF over GST control)"
same,binding signal,EHF,"1.03 fold enrichment (6-mer frequency, TF over GST control)"
same,binding signal,SPI1,"1.04 fold enrichment (6-mer frequency, TF over GST control)"
same,binding signal,SPIB,"1.07 fold enrichment (6-mer frequency, TF over GST control)"
same,binding signal,ELK3,"1.06 fold enrichment (6-mer frequency, TF over GST control)"
same,binding signal,FEV,"1.09 fold enrichment (6-mer frequency, TF over GST control)"
same,binding signal,ETV5,"1.14 fold enrichment (6-mer frequency, TF over GST control)"
same,binding signal,HSF1,"1.62 fold enrichment (6-mer frequency, TF over GST control)"
same,binding signal,SPIC,"1.04 fold enrichment (6-mer frequency, TF over GST control)"
same,binding signal,ELF4,"1.08 fold enrichment (6-mer frequency, TF over GST control)"
same,binding signal,ELK4,"1.14 fold enrichment (6-mer frequency, TF over GST control)"
same,binding signal,ETV2,"1.2 fold enrichment (6-mer frequency, TF over GST control)"
same,binding signal,ELF3,"1.09 fold enrichment (6-mer frequency, TF over GST control)"
same,binding signal,CRX,"2.49 fold enrichment (6-mer frequency, TF over GST control)"
same,binding signal,ETV1,"1.13 fold enrichment (6-mer frequency, TF over GST control)"
